Bioassay records deposited in PubChem BioAssay by National Center for Advancing Translational Sciences (NCATS).
DT40 TDP1 CPT: growth inhibition of DT40 Tdp1-/-;hTDP1 cells with camptothecin (screen for TDP1 inhibitors). Potency, µM (series often up to 46.2 µM), for the others: at the highest dose activity change, negative = growth inhibition, most hits filed as inhibitors. chicken DT40 Tdp1-/-;hTDP1 cells + 20 nM CPT, ATP luminescence, 48 h. hit rate 12% among 420,000; note: nearly all actives have a fitted effect of over 55% in size
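Chicken DT40 Tdp1-/- cells complemented with human TDP1, 400 cells/well, exposed to compounds plus 20 nM camptothecin for at least 48 h at 37 C; viability read as ATP content by CellTiter-Glo luminescence.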
VP16 counter: Gal4-VP16 reporter inhibition counter-screen. Potency, µM (top dose mostly 53.6 µM), inactives show at the top dose activity, negative = inhibition, most hits filed as inhibitors. hit rate 3.5% among 310,000. Drosophila S2 Gal4-VP16 UAS-luciferase, luminescence, 20 h;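 note: Gal4-VP16 expression switched on by copper sulfate through the metallothionein promoter; nearly all actives have a fitted effect of over 50% in size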
TDP1 block: inhibitors of human tyrosyl-DNA phosphodiesterase TDP1; Q9NUW8; recombinant TDP1, AlphaScreen DNA substrate cleavage; Potency, µM (titrated, usually from 130 µM), for the others: at the highest dose activity change, negative = inhibition, usual class: inhibitors; hit rate 0.28% among 350,000; note: nearly all actives have a fitted effect of over 40% in size
Target sequence (Q9NUW8 whole entry, looked up): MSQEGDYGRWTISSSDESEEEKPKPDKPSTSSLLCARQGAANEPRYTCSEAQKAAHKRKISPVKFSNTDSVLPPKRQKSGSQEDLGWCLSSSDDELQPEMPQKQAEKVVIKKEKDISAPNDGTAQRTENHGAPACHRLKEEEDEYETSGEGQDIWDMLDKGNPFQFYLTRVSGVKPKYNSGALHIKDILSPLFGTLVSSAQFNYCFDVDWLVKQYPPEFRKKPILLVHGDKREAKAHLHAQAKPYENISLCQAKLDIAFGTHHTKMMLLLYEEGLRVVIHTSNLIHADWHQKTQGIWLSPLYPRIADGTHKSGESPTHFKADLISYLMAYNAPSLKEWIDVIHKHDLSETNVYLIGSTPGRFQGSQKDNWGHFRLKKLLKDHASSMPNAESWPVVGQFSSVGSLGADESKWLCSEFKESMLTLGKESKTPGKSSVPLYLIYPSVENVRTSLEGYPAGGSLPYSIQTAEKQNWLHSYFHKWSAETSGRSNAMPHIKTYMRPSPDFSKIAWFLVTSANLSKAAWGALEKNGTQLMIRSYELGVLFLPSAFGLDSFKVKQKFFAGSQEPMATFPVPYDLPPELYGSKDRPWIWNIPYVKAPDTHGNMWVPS
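AlphaScreen read-out: signal falls as enzyme removes the 3' tyrosine-FITC from a 5'-biotinylated DNA oligo (15 nM, 5 min, RT). Enzyme was E. coli-made recombinant Tdp1 at 1 nM, exposed to compound for 15 min beforehand; beads 10 ug/ml, 10 min.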
TDP1 cell noCPT: qHTS for Inhibitors of human tyrosyl-DNA phosphodiesterase 1 (TDP1): qHTS in cells in absence of CPT | hit rate 15% among 420,000 | AID 686978, 2013 | Potency, µM (top dose mostly 46.2 µM), for inactives: top-dose activity change, negative = growth inhibition, usual class: inhibitors | DT40 Tdp1-/- hTDP1 cells, no CPT, ATP luminescence, 48 h; note: nearly all actives have a fitted effect of over 55% in size
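Seeded 400 DT40-hTDP1 cells/well (vehicle DMSO, no 20 nM CPT); pinned compounds; ≥48 hr at 37 °C; CellTiter-Glo luminescence as viability measure.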
RORgamma inh: inhibitors of mouse ROR gamma transcriptional activity; Potency, µM (highest dose often 53.6 µM), for the others: top-dose activity change, negative = inhibition, actives largely listed as inhibitors; Drosophila S2 Gal4-RORgamma UAS-luciferase reporter, 20 h; hit rate 5.4% among 310,000; note: nearly all actives have a fitted effect of over 60% in size
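Read-out: Photinus luciferase luminescence; inhibitors lower reporter signal. Insect Schneider cells with Gal4-ROR gamma fusion under metallothionein promoter, UAS reporter; 700 uM final copper sulfate induction, 20 hr, ambient temperature.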
Numbers without * were called inactive; [ ] = another dose, or the depositor's remark. Most compounds without a hit are left out; they make up all but 19% or so of the library. Calls come from the whole dose curve; as a rule, active = well fitted curve in the direction sought with a large enough effect; inconclusive = small, poorly fitted or top-dose-only effect, or another doubt; inactive = no such curve, though single readings can be large; an effect the other way counts as inactive or inconclusive. % is set by controls: 0 for no effect and ±100 for the full control effect; potency is the fitted concentration of half-maximal effect.

`CC(=O)NNC(=S)NC(=O)c1cccc([N+](=O)[O-])c1` gave DT40 TDP1 CPT 4%, VP16 counter -69%, TDP1 block 3%, TDP1 cell noCPT -30% and RORgamma inh -5%[10 µM].
`COc1cc(NC(=O)CSc2nc(-c3ccco3)cc(C(F)(F)F)n2)cc(OC)c1OC` gave DT40 TDP1 CPT 3.7µM*, TDP1 block 5% and TDP1 cell noCPT 5.2µM*.
For COc1ccccc1Cc1c(-c2cccc(Cl)c2)nc2ccc(Cl)cn12 the results were DT40 TDP1 CPT 23µM* and TDP1 cell noCPT 18µM*.
Screening COc1ccccc1C(=O)NCC(=O)N=Nc1c(O)n(C(C)C)c2ccccc12 returned DT40 TDP1 CPT inconclusive, VP16 counter 2%, TDP1 block 2%, TDP1 cell noCPT 18µM* and RORgamma inh -5%.
`N#C/C(=C/c1ccc2c(c1)OCO2)C(=O)Nc1ccc(O)cc1` gave DT40 TDP1 CPT 7.3µM*, VP16 counter -4%, TDP1 block 1%, TDP1 cell noCPT 12µM* and RORgamma inh 21%.
COC(=O)CNC(=O)C1CCN(S(=O)(=O)c2cnc[nH]2)CC1 was read as DT40 TDP1 CPT 1%, VP16 counter 0%, TDP1 block 1%, TDP1 cell noCPT 10% and RORgamma inh -14%.
Screening CCN(CC)CCn1c2ccccc2c2cnc(N=CN(C)C)c(C#N)c21 returned DT40 TDP1 CPT 16µM*, VP16 counter -20%, TDP1 block -8%, TDP1 cell noCPT 16µM* and RORgamma inh -25%.
Screening CCC(=O)N1CCN(c2ccccc2NC(=O)Cc2ccc(Cl)cc2)CC1 returned DT40 TDP1 CPT -15%, VP16 counter -4%, TDP1 block 1%, TDP1 cell noCPT 23µM* and RORgamma inh -2%.
Screening CCOCCCNC(=O)C(c1ccc(C)cc1)N(Cc1ccc2c(c1)OCO2)C(=O)c1ccccc1O (stereo not drawn) returned DT40 TDP1 CPT 23µM*, TDP1 block 9% and TDP1 cell noCPT 16µM*.
Screening COc1ccc(C)cc1NC(=O)C1CCCN(S(=O)(=O)c2ccc3c(c2)CCCN3C(C)=O)C1 (stereo not drawn) returned DT40 TDP1 CPT inconclusive, VP16 counter 1%, TDP1 block 9%, TDP1 cell noCPT inconclusive and RORgamma inh 7%.
For O=C(NNc1ccccc1[N+](=O)[O-])Nc1ccc(F)cc1 the results were DT40 TDP1 CPT inconclusive, VP16 counter 14%, TDP1 block 2%, TDP1 cell noCPT -52% and RORgamma inh 18%.
Screening Cc1c(C(=O)NCc2cccs2)oc2ccc(Br)cc12 returned DT40 TDP1 CPT 6%, VP16 counter -8%, TDP1 block 3%, TDP1 cell noCPT -17% and RORgamma inh 37%.
COc1ccc(-c2oc3ncn(CCN4CCOCC4)c(=N)c3c2-c2ccc(OC)cc2)cc1 was read as DT40 TDP1 CPT 16µM*, VP16 counter -18%, TDP1 block 0%, TDP1 cell noCPT 13µM* and RORgamma inh -31%.
COc1ccc(NC(NC(=O)c2ccc(OC)cc2)C(Cl)(Cl)Cl)cc1 (stereo not drawn) was read as DT40 TDP1 CPT inconclusive, VP16 counter inconclusive, TDP1 block 10%, TDP1 cell noCPT inconclusive and RORgamma inh inconclusive.
Screening N#Cc1ccc(-c2nc3ccc(Br)cn3c2Cc2ccsc2)cc1 returned DT40 TDP1 CPT -100% and TDP1 cell noCPT -99%.
`COc1ccc(CCn2c(-c3cc([N+](=O)[O-])cc([N+](=O)[O-])c3)nc3nc4ccccc4nc32)cc1` gave DT40 TDP1 CPT inconclusive, VP16 counter 3%, TDP1 block 4%, TDP1 cell noCPT inconclusive and RORgamma inh -26%.
Screening Cc1ccc(C(=O)NC(=S)N2CCN(C(=O)OC(C)(C)C)CC2)cc1Br returned DT40 TDP1 CPT 18µM*, VP16 counter 1.1µM*, TDP1 block -2%, TDP1 cell noCPT 13µM* and RORgamma inh 0.63µM*.
Screening COc1cc(C(=O)NCCCN2CCCC2=O)ccc1OCc1ccc(Cl)cc1Cl returned DT40 TDP1 CPT 13µM*, TDP1 block 0% and TDP1 cell noCPT 18µM*.
For Brc1ccc(C2Nc3cccc4cccc(c34)N2)cc1 the results were DT40 TDP1 CPT inconclusive and TDP1 cell noCPT -25%.
Screening C[N+]1(CC2COC3(CCCCC3)O2)CCCCC1 (stereo not drawn) returned DT40 TDP1 CPT -11%, VP16 counter 0%, TDP1 cell noCPT -4% and RORgamma inh -31%.
Cc1ccc(NC(=O)CC2SC3=NCCN3C2=O)cc1 (stereo not drawn) was read as DT40 TDP1 CPT inconclusive, VP16 counter 11µM*, TDP1 block 5%, TDP1 cell noCPT inconclusive and RORgamma inh inconclusive.
CCOCCn1c(=O)c2c(nc3n2CCN3c2ccc(CC)cc2)n(C)c1=O was read as DT40 TDP1 CPT 15µM* and TDP1 cell noCPT inconclusive.
c1coc(-c2cnc3ccccc3n2)c1 was read as DT40 TDP1 CPT 23% and TDP1 cell noCPT -2%.
`Cc1cccc(C(=O)N2CCc3cc(CNC(=O)CCc4ccccc4)ccc32)c1` gave DT40 TDP1 CPT 15µM*, TDP1 block 0% and TDP1 cell noCPT 13µM*.
For CC(=O)c1ccc(NC(=O)Cn2c(-n3nc(C)cc3C)nc(C)cc2=O)cc1 the results were DT40 TDP1 CPT inconclusive, TDP1 block -3% and TDP1 cell noCPT 18µM*.
For O=C(CCCc1ccccc1)Nc1ccnn1C1CCN(Cc2ccccc2)CC1 the results were DT40 TDP1 CPT inconclusive, VP16 counter 12%, TDP1 block 6%, TDP1 cell noCPT inconclusive and RORgamma inh 1%.
For Cc1cc(SCC(=O)c2ccccc2)n2ncc(-c3ccccc3)c2n1 the results were DT40 TDP1 CPT inconclusive, VP16 counter -8%, TDP1 block 3%, TDP1 cell noCPT 7.3µM* and RORgamma inh -13%.
For Cc1ccc(NC(=O)C2CCN(S(=O)(=O)c3cccs3)CC2)cc1 the results were DT40 TDP1 CPT inconclusive, VP16 counter -4%, TDP1 block -6%, TDP1 cell noCPT inconclusive and RORgamma inh inconclusive.
Screening CC/C(=N\Nc1ccnc2cc(Cl)ccc12)c1ccc(O)cc1 returned DT40 TDP1 CPT inconclusive, VP16 counter -3%, TDP1 cell noCPT inconclusive and RORgamma inh 4%.
`COc1ccccc1CNc1nc(NCc2cccc(OC)c2OC)c2sccc2n1` gave DT40 TDP1 CPT 4.6µM* and TDP1 cell noCPT 7.3µM*.
Screening Cc1cccc(C(=O)N[C@H](C(=O)Nc2nc3ccc(S(C)(=O)=O)cc3s2)C(C)C)c1 returned DT40 TDP1 CPT inconclusive, VP16 counter -11%[10 µM], TDP1 block 8%, TDP1 cell noCPT inconclusive and RORgamma inh 33%.
